Source: PubChem BioAssay AID2289 (National Center for Advancing Translational Sciences (NCATS), 2010)
In all, about 340,000 compounds went through this assay and about 3,300 (0.97%) were called active. Roughly 9% stayed inconclusive and do not appear here. The call rests on the fitted dose curve; in most records, active means well fitted inhibition curve with a large enough effect; inconclusive means small, poorly fitted or top-dose-only effect, or effect the other way; inactive means flat fitted curve, though single readings scatter. Some of the results follow.

test: qHTS Assay for Modulators of miRNAs and/or Inhibitors of miR-21; settings: HeLa miR-21-FLuc reporter, luciferase luminescence, 48 h; actives lower the signal; further: nearly all actives have a fitted effect of over 55% in size
Description: MLSCN Grant: 1 R21 NS059478-01 Assay Provider: Qihong Huang, The Wistar Institute NCGC Assay Overview: MicroRNAs (miRNAs) are endogenously encoded small (~20-25 nucleotides), nonprotein-coding RNAs that are involved in post-transcriptional repression of target messenger RNAs (mRNAs) (Le and Hannon, 2004). Estimated to be involved in the regulation of 30% of all protein-coding mRNAs (Filipowicz et al., 2008), miRNAs play a significant role in many biological processes including cellular differentiation and tissue development (Ghildiyal and Zamore, 2009).
NCGC Assay Protocol Summary: Reagents: HeLa cells stably expressing firefly luciferase (FLuc) under the control of a CMV promoter (upstream) and a miR-21 binding sequence directly downstream of the gene. These cells endogenously express miR-21. Control compounds used were compound C3 (provided by collaborator), N6-phenyladenosine (MP Biomedicals, 0215379625), and DMSO. Assay Summary: 6uL of HeLa miR-21-FLuc cells in assay buffer (DMEM, Invitrogen #21063-029; 10% FBS, HyClone #SH30071.03) were dispensed at 2000cells/well (3.3 x 10^5 cells/mL) into Greiner solid-white TC-treated 1536-well plates using a Multidrop Combi (Thermo Fisher Scientific). Plates were incubated for one hour at 37 degree Celsius, 95% humidity, 5% CO2. These assay plates were then treated with 23nL of compound or DMSO using a Kalypsys pin tool, which allows for delivery of a 24-point titration of each compound to the assay plate, with a final compound concentration ranging from approximately 40uM to 5pM. Assay plates were then incubated for 48 hours. After incubation, plates were allowed to come to RT for one hour prior to delivery of 3uL of 3X luciferase detection reagent. After a 15 minute incubation to allow for cell lysis, luciferase activity was measured using a ViewLux CCD imager (PerkinElmer), with an average exposure time of 2-12 seconds. Keywords: NIH Roadmap, MLPCN, MLSMR, qHTS, miR-21, microRNA, firefly luciferase, FLuc.
Potency means the concentration at half of the fitted maximal effect.

Potency, active:
Cc1ccc2c(CN(C)Cc3cccc(F)c3)cc(=O)oc2c1 13.1 µM
C=CCN1N=C(/C=C/c2ccc(C)cc2)CCC1=O 10.4 µM
CCc1cc(CNC(=O)CCc2nnc(CCCc3ccccc3)o2)on1 7.36 µM
O=C(O)c1cccc(N/N=C/c2ccc(OC(F)(F)F)cc2)c1 0.0521 µM
Cc1ccc(O)c(-c2cc(-c3cccc(Br)c3)n[nH]2)c1 6.56 µM
COc1cccc2cc(-c3nnc(Nc4ccccc4C)s3)c(=O)oc12 0.736 µM
COc1cc(C)ccc1OCCCOc1ccccc1Br 14.7 µM
CC(C)C(=O)Nc1ccc(NC(=O)c2cc3ccccc3o2)cc1 11.2 µM
CCn1c2ccccc2c2nc3cc(C(=O)O)ccc3nc21 9.27 µM
COc1ccc(OC)c(N/C(C)=C/C(=O)c2ccccc2)c1 7.36 µM
COc1ccc(C2Nc3ccccc3C(=O)N2c2ccc(Cl)cc2)cc1Cn1cc([N+](=O)[O-])cn1 (stereo unspecified) 0.736 µM
COc1ccc(OCC(=O)Nc2ccc(-c3nc4cc(C)c(C)cc4o3)cc2)cc1 0.131 µM
O=C(Nc1cccc2ccccc12)c1ccccc1 6.56 µM
O=c1c2ccccc2nc(-c2ccccc2)n1Cc1ccccc1 14.7 µM
Cc1cc(C(=O)N/N=C/c2c(C)nn(-c3ccccc3)c2C)n[nH]1 14.7 µM
Cc1ccc(C(=O)Cn2cnc3ccccc3c2=O)cc1 5.85 µM
c1ccc(-c2nnc(-c3ccccc3)o2)cc1 1.31 µM
COc1ccc(C2=NN(S(C)(=O)=O)C(c3cccs3)C2)cc1OC (stereo unspecified) 7.36 µM
C=CCOc1cccc(/C=C/c2nc3ccccc3c(=O)[nH]2)c1 0.826 µM
N/C(=N\OC(=O)c1ccco1)c1ccc(Cl)cc1 4.65 µM
C/C(=C\C(=O)c1ccccc1)Nc1cccc(O)c1 4.65 µM
O=C(NNc1ncnc2ccccc12)c1cccc(Cl)c1 0.927 µM
O=C(Nc1ccccc1)c1ccc(-c2ccccc2C(F)(F)F)o1 13.1 µM
CCc1ccc(NC(=O)c2ccccc2Br)cc1 2.07 µM
CCS(=O)(=O)N1Cc2ccccc2CC1C(=O)Nc1nccs1 (stereo unspecified) 14.7 µM
CCOCCCNC(=O)c1cccc(OC2CCN(S(C)(=O)=O)CC2)c1 5.85 µM
O=C1/C(=C/c2ccco2)CCc2ccccc21 18.5 µM
CCc1ccc(OCC(=O)O/N=C(\N)c2ccncc2)c(Br)c1 4.65 µM
COc1cccc(/C=N/NC(=O)NC2CCCCC2)c1O 4.14 µM
O=C(Cn1nnc(-c2ccc3c(c2)OCO3)n1)Nc1ccccc1C(=O)O 14.7 µM
O=c1[nH]n(Cc2ccccc2)c(=O)c2ccccc12 13.1 µM
Cc1ccc2nc(NC(=S)NC(=O)c3cccs3)sc2c1 0.656 µM
O=C(NC(=S)Nc1nc2ccccc2s1)c1cccs1 0.521 µM
O=S(=O)(c1cc(F)ccc1F)N1CCC2(CC1)OCCO2 5.21 µM
COc1ccc(NC(=O)c2sc3nc[nH]c(=O)c3c2C)cc1 5.85 µM
COc1ccc(C(=O)c2cc3cccc(OC)c3o2)cc1 3.29 µM
COc1cc(OC)c(C(=O)Nc2ccc3ccccc3c2)cc1OC 2.93 µM
COc1cc2ccccc2cc1C(=O)NC(=S)Nc1cccc(C(=O)O)c1 14.7 µM
O=C(Nc1ccc2ccccc2c1)c1cc(F)c(F)cc1Cl 0.656 µM
COc1ccc(NC(=O)c2ccc3nc[nH]c3c2)cc1 7.36 µM
COc1cccc2cc(C(=O)N3CCc4ccccc4C3)c(=O)oc12 16.5 µM
COc1cc(OC)c(C(=O)Nc2ccc(N(C)C)cc2)cc1OC 8.26 µM
COc1ccc(-c2cccc(C(=O)Nc3cccc(C(=O)O)c3)c2)cc1 6.56 µM
COc1cccc(NC(=O)c2cc3cccc(OC)c3o/c2=N\O)c1 0.414 µM
COc1ccc(C(=O)Nc2ccc3cn[nH]c3c2)c(OC)c1 4.65 µM
COc1cccc2cc(C(=O)Nc3ccc(C)cc3)c(=O)oc12 0.736 µM
COc1cccc(NC(=O)c2cc3ccccc3cc2OC)c1 2.33 µM
CCOC(=O)CC(NC(=O)c1cc2cccc(OC)c2oc1=O)c1ccc(OC)cc1 (stereo unspecified) 16.5 µM
COc1ccc(C(c2c(O)ccc3ccccc23)N2CCOCC2)c(OC)c1 (stereo unspecified) 11.7 µM
Cc1ccsc1C1NC(=O)c2c(sc3c2CCCC3)N1 (stereo unspecified) 5.85 µM
CCN(CC)c1ccc(NC(=O)C2CC3CCC2C3)cc1 (stereo unspecified) 10.4 µM
O=[N+]([O-])c1ccccc1NCCOc1ccccc1 7.36 µM
O=[N+]([O-])c1cc(C(F)(F)F)ccc1NCCOc1ccccc1 7.36 µM
O=C(NC1CCCCC1)c1ccc2c(c1)OCCO2 2.93 µM
Cc1cccc(C(=O)NC2CCCCCCC2)c1 2.93 µM
N#Cc1ccc(C(=O)NC2CCCCCCC2)cc1 5.85 µM
O=C(NC1CC1)c1ccc(-c2ccccc2)cc1 3.69 µM
N#Cc1nc(COc2ccccc2F)oc1N1CCCCCC1 16.5 µM
N#Cc1nc(COc2ccccc2)oc1N1CCCCC1 13.1 µM
N#Cc1nc(-c2ccccc2Cl)oc1N1CCCCC1 16.5 µM
Cc1cc(-c2ccc(Br)cc2)n[nH]1 13.1 µM
Cc1ccc(C(=O)C(C)OC(=O)c2ccccc2[N+](=O)[O-])cc1 (stereo unspecified) 4.65 µM
Cc1noc(NS(=O)(=O)c2ccc(N/C=C/C(=O)c3ccc4c(c3)OCO4)cc2)c1C 9.27 µM
COc1ccc(-c2cn3cc(Cl)ccc3n2)cc1OC 13.1 µM
O=C(O)c1ccc(N/N=C/c2ccnc3ccccc23)cc1 3.69 µM
Cc1ccccc1OCC(=O)Nc1ccc2c(c1)OCCO2 6.56 µM
Cc1ccc2cc(CCNC(=O)c3ccco3)c(=O)[nH]c2c1C 0.826 µM
Cc1ccc2nc(-c3ccc(NS(=O)(=O)c4ccc(F)cc4)cc3)sc2c1 6.56 µM
COc1ccc(CCNc2ncccc2C#N)cc1OC 6.56 µM
COc1ccc(-c2nnc(-c3ccc(C)cc3)o2)cc1 2.07 µM
COc1ccc(-c2nn(-c3ccccc3)cc2N)cc1 3.69 µM
O=c1sc2ccccc2n1CCCOc1ccccc1 4.14 µM
O=C(NC1CCCC1)c1cc(-c2ccc(F)cc2)on1 1.85 µM
COc1ccc(CNC(=O)Nc2ccccc2)cc1 4.65 µM
Cc1cc(Cl)c2oc(C(=O)NCCC3CCCCO3)c(C)c2c1 (stereo unspecified) 14.7 µM
CN(C)/C=N/c1sc2c(c1C#N)CCCCC2 5.21 µM
Oc1c(/C=N/c2ccccn2)sc2ccccc12 2.07 µM
N#Cc1c(N2CCCC2)nsc1-c1ccccc1 16.5 µM
N/C(=N\OC(=O)COc1ccc(Cl)cc1Cl)c1ccncc1 0.585 µM
N/C(=N\OC(=O)COc1ccc(Br)cc1Cl)c1ccncc1 0.927 µM
CCn1cnc2sc(-c3ccccc3)cc2c1=O 1.47 µM
C=C(C)Cn1cnc2c(oc3nc4c(cc32)CCCC4)c1=O 1.17 µM
Cc1ccc(-c2cc3nc(C)cc(C)n3n2)cc1 3.69 µM
COc1ccc(Oc2ncnc3c2oc2ccccc23)cc1 11.7 µM
CC(=O)Nc1ccccc1C(=O)C(=O)Nc1ccc(C)c(C)c1 5.21 µM
O=C(COc1ccc(Br)cc1Br)NC(=S)Nc1cccc(CO)c1 1.65 µM
CC(C)(C)NC(=O)NC(=O)COc1ccc(Br)cc1Br 0.585 µM
CC1CCc2c(C(=O)NCc3ccccn3)csc2C1 (stereo unspecified) 11.7 µM
O=c1cc(-c2ccc(O)cc2)oc2ccccc12 7.36 µM
Cc1ccc2oc(C(=O)NCCCN3CCOCC3)c(C)c2c1 2.93 µM
O=C(/C=C/c1cccc2ccccc12)N1CCOCC1 6.56 µM
COc1ccc(-n2cc(-c3ccccc3)nc2SC)cc1 8.26 µM
COc1cc2ccccc2cc1C(=O)Nc1ccccc1C 3.29 µM
O=[N+]([O-])c1cc(/C=N\O)ccc1Oc1ccc(F)cc1 16.5 µM
Cc1cc(Cl)c2oc(C(=O)N(C)CC3CCOCC3)c(C)c2c1 14.7 µM
O=C(N/N=C/C(Cl)=C/c1ccccc1)c1ccccc1F 8.26 µM
Cc1cccc(NC(=O)/C(C#N)=C/c2ccco2)c1 4.14 µM
O=C(Nc1ccc(Cl)cn1)c1ccc2c(Cl)c3c(nc2c1)CCC3 0.185 µM
COc1ccc(-c2cc3ccc(OCC(C)=O)cc3oc2=O)cc1OC 3.69 µM
Cc1ccc(-c2nnc(NC(=O)c3ccco3)s2)cc1 1.47 µM
O=c1n(Cc2ccccc2Cl)nc2n1-c1ccccc1SC2 10.4 µM
CN1CCN(/N=C/c2ccc(Br)cc2)CC1 14.7 µM
COc1ccc(Nc2oc(-c3ccc(OC)cc3)nc2C#N)cc1 2.93 µM
Cc1ccc(-c2cc(=O)c3cc(Cl)ccc3[nH]2)cc1 0.369 µM
COc1ccc2c(c1)OC/C(=C/c1cccs1)C2=O 5.85 µM
O=C(N/N=C1/CC2C=CCC12)c1cccs1 (stereo unspecified) 11.7 µM
